Screening results deposited in PubChem by National Center for Advancing Translational Sciences (NCATS).
A selection: hits, their analogues and other compounds. The true share with any hit is near 7.5%.
HCV inhibitor = blocks hepatitis C virus | Potency, µM (top dose mostly 41.8 µM), hits mostly inhibitors | Huh7.5.1 HCVcc-Cre infection, luciferase reporter, 44 h | AID 651820 | 340,000 tested, 3.4% active
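Whole-lifecycle infectious HCVcc-Cre system; cells 1,000/well, compound then virus (~0.5 moi) added 4 h after plating, 44 h culture. Luciferase read 15 sec following 15 min substrate incubation, room temp.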
Vaccinia Venus = inhibitors of vaccinia virus (Venus reporter); Vaccinia virus Venus reporter expression, fluorescence; Potency, µM (doses to about 36.5 µM), hits mostly inhibitors; 330,000 tested, 0.46% active; calls by dose curve; tested in A549 cells; further: nearly all actives have a fitted effect of over 30% in size
VACV mCherry inh = inhibitors of vaccinia virus infection (mCherry reporter signal); Vaccinia virus mCherry reporter infection, fluorescence; Potency, µM (highest dose often 36.5 µM), usual class: inhibitors; 310,000 tested, 0.63% active; AID 720579; calls by dose curve; tested in A549 cells; further: nearly all actives have a fitted effect of over 35% in size
FMDV antiviral = blocks foot and mouth disease virus | FMDV antiviral cell-based qHTS | Potency, µM (top dose mostly 57.9 µM), hits mostly inhibitors | AID 1159524 | 410,000 tested, 1.2% active; calls by dose curve; tested in HEK293T cells; further: read-out not given here; nearly all actives have a fitted effect of over 45% in size
FBPA Giardia inh = inhibitors of Giardia lamblia fructose-1,6-bisphosphate aldolase; A8B2U2; purified Giardia FBPA; Potency, µM (doses to about 59.6 µM), hits mostly inhibitors; 290,000 tested, 0.71% active; AID 2451; further: nearly all actives have a fitted effect of over 55% in size
Target sequence (A8B2U2 whole entry, looked up): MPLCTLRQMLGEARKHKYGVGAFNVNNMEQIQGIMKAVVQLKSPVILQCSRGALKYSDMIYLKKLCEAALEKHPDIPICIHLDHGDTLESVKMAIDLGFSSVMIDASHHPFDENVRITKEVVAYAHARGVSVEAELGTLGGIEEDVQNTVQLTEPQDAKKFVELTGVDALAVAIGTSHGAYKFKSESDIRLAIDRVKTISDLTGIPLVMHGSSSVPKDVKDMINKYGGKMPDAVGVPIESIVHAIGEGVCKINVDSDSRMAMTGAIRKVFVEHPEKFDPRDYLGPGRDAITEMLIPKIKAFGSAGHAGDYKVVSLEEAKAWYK
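Giardia FBPA (40 nM reagent) was preincubated 10 min at RT with compound (up to 57.5 uM final), then substrate plus GAPDH/TPI/NAD/arsenate coupling system with diaphorase/resazurin was added; resorufin fluorescence (525/598 nm) was read after 20 min.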
HCMV antiviral = human cytomegalovirus inhibition; HFF cells, HCMV-luciferase reporter, 72 h; stronger effect = lower value; 410,000 tested, 4.5% active; AID 1259415; activity change, negative = inhibition, % at 57.5 µM; in the data active means activity change below about -60%; inconclusive means no clear call, values can overlap the other calls; inactive means above about -39%
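Compounds were evaluated in HFFs infected with an HCMV luciferase reporter virus (MOI 1 PFU/cell). Luciferase in lysates collected 72 h post infection served as the replication measure.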
Of the large screens only hits and unclear results are named; the others gave an inactive call. Unless noted, the call rests on the fitted dose curve; in most records, active means well fitted curve in the direction sought with a large enough effect; inconclusive means small, poorly fitted or top-dose-only effect, or another doubt; inactive means no such curve, though single readings can be large; an effect the other way counts as inactive or inconclusive.

CC(Oc1ccc(F)cc1)C(=O)Nc1cc(S(=O)(=O)N2CCOCC2)ccc1N1CCCCC1 (stereo not drawn)	HCV inhibitor inconclusive, VACV mCherry inh inconclusive (no result: FBPA Giardia inh)
CC1=Nc2ccccc2/C1=C\c1sc(Nc2ccc(C)cc2)nc1O	HCV inhibitor inconclusive, Vaccinia Venus inconclusive, HCMV antiviral -89
O=C(CCCn1c(=O)[nH]c2ccc(Br)cc2c1=O)N1CCN(c2cccc(Cl)c2)CC1	VACV mCherry inh inconclusive, HCMV antiviral -100 (no result: HCV inhibitor, FBPA Giardia inh)
Cc1cccc2cc(CN(Cc3ccco3)C(=O)c3ccco3)c(=O)[nH]c12	none
COc1ccccc1NC(=O)CN1CCN(CC(=O)Nc2ccc(S(N)(=O)=O)cc2)CC1	FMDV antiviral inconclusive, HCMV antiviral -64 (no result: Vaccinia Venus, VACV mCherry inh)
CC1CCc2onc(C(=O)N3CCN(c4ccc(Cl)cc4)CC3)c2C1 (stereo not drawn)	HCMV antiviral -74 (no result: HCV inhibitor, FBPA Giardia inh)
CCn1c(SCC(=O)Nc2nc3ccccc3s2)nc2c(c1=O)SC(C)C2 (stereo not drawn)	HCV inhibitor inconclusive, Vaccinia Venus inconclusive, FMDV antiviral 32µM (no result: VACV mCherry inh)
COc1ccc(CNc2nc3c(c(=O)n(Cc4ccc(Cl)cc4)c(=O)n3C)n2C)cc1	HCV inhibitor inconclusive, FMDV antiviral 12.6µM, HCMV antiviral inconclusive (no result: Vaccinia Venus, VACV mCherry inh)
CCCCN1/C(=C/c2ccc3ccccc3[n+]2CC)Sc2ccccc21	HCV inhibitor 8.91µM, FMDV antiviral 20µM (no result: HCMV antiviral)
CC(C(=O)OCC(=O)Nc1cccc(S(=O)(=O)N2CCOCC2)c1)N1C(=O)c2ccccc2C1=O (stereo not drawn)	none
CC(C)CN1CCC(CN(C)Cc2nc(-c3cnccn3)no2)CC1	none
Cc1ccc(NC(=O)/C=C\C(=O)N(c2ccc(C(C)C)cc2)C(C(=O)NCc2ccco2)c2ccc(Cl)cc2)cc1 (stereo not drawn)	Vaccinia Venus inconclusive, VACV mCherry inh inconclusive, HCMV antiviral -76 (no result: HCV inhibitor, FBPA Giardia inh)
O=C1CS(=O)(=O)C2(C(=O)N(Cc3ccccc3)c3ccccc32)N1c1ccccc1 (stereo not drawn)	none (no result: HCV inhibitor, FBPA Giardia inh)
C/C=C\C(=O)Nc1cccc(C2=NOC3(C2)C[C@@H](C(N)=O)N(C(=O)CC(c2ccccc2)c2ccccc2)C3)c1 (stereo partly drawn)	HCV inhibitor inconclusive, Vaccinia Venus inconclusive, VACV mCherry inh inconclusive
CCOC(=O)CC(NC(=O)c1ccco1)c1ccc(C)cc1 (stereo not drawn)	none
COc1cc(-c2nnc(NC(=O)CCS(=O)(=O)c3ccc(F)cc3)o2)cc(OC)c1OC	Vaccinia Venus inconclusive, VACV mCherry inh inconclusive (no result: FBPA Giardia inh)
CC(C)(CO)Nc1nc(Nc2ccccc2)nc(Nc2ccccc2)n1	HCV inhibitor 10µM (no result: VACV mCherry inh)
CC1CCN(C(=O)CSc2nc(=O)n3ccccc3n2)CC1	none (no result: FBPA Giardia inh)
COc1cccc(OC)c1C(=O)NC(C)CCc1ccccc1 (stereo not drawn)	none
CC[C@@]1(C(=O)OC)N[C@H](CN(C)C(=O)Nc2ccc(C(F)(F)F)cc2)[C@@H]2C(=O)N(Cc3ccccc3)C(=O)[C@@H]21	none (no result: FBPA Giardia inh)
COc1ccc(S(=O)(=O)N2CCN(C(=O)c3c(C)nn(-c4ccccc4)c3Cl)CC2)cc1	FMDV antiviral inconclusive (no result: VACV mCherry inh)
CSc1nc(SCC(=O)NC(c2ccccc2)c2ccccc2)c2c3c(sc2n1)CN(C)CC3	HCV inhibitor 1.78µM (no result: Vaccinia Venus, VACV mCherry inh)
COc1ccc(CC(=O)Nc2nc(-c3ccc(OC)c(OC)c3)cs2)cc1OC	HCV inhibitor 5.62µM, FMDV antiviral inconclusive
COC(=O)CC1c2ccccc2C=C(C2CC2)N1C(=O)OC (stereo not drawn)	none (no result: HCV inhibitor, Vaccinia Venus, VACV mCherry inh, FMDV antiviral, HCMV antiviral)
CCc1nc(N(CC)CC)c2oc3ccccc3c2n1	HCV inhibitor inconclusive, FMDV antiviral inconclusive (no result: VACV mCherry inh)
CC(=O)N1CCN(c2ccc(NCc3cccc(C)c3)cc2)CC1	FMDV antiviral inconclusive, HCMV antiviral -77 (no result: HCV inhibitor, Vaccinia Venus, VACV mCherry inh, FBPA Giardia inh)
O=C(Nc1nc(-c2ccc(Oc3ccccc3)cc2)cs1)C1=COCCO1	HCV inhibitor inconclusive, FMDV antiviral inconclusive, HCMV antiviral -64.0
NS(=O)(=O)c1ccc(CCN2C(=O)/C(=C\c3ccc(Cl)cc3)SC2=S)cc1	HCV inhibitor inconclusive, HCMV antiviral -101
CCOc1ccc(N2CC(c3nc(-c4cc(OC)c(OC)c(OC)c4)no3)CC2=O)cc1 (stereo not drawn)	none (no result: HCV inhibitor, FBPA Giardia inh)
C=CCNC(=S)NN=C1CCCCCCC1	FBPA Giardia inh inconclusive, HCMV antiviral -113
